The source of these data is ChEMBL document CHEMBL3988442, “University of Dundee, Small-Polar-MMV Screening Library” (2021).

Design in all cases: scale not given: direction of the effect not stated beside the values
For test [1], the target named is Protein translocase subunit SecA (Escherichia coli (strain K12)) (UniProt P10408). The test is described as follows: Assay to Identify E. coli SecA ATPase Inhibitors. The settings on record: 30 µM. The format is functional.
Test [2] deals with T1, Ubiquitin-activating enzyme e1, putative (Leishmania donovani (strain BPK282A1)) (UniProt E9BSI1).
T1 sequence (whole entry): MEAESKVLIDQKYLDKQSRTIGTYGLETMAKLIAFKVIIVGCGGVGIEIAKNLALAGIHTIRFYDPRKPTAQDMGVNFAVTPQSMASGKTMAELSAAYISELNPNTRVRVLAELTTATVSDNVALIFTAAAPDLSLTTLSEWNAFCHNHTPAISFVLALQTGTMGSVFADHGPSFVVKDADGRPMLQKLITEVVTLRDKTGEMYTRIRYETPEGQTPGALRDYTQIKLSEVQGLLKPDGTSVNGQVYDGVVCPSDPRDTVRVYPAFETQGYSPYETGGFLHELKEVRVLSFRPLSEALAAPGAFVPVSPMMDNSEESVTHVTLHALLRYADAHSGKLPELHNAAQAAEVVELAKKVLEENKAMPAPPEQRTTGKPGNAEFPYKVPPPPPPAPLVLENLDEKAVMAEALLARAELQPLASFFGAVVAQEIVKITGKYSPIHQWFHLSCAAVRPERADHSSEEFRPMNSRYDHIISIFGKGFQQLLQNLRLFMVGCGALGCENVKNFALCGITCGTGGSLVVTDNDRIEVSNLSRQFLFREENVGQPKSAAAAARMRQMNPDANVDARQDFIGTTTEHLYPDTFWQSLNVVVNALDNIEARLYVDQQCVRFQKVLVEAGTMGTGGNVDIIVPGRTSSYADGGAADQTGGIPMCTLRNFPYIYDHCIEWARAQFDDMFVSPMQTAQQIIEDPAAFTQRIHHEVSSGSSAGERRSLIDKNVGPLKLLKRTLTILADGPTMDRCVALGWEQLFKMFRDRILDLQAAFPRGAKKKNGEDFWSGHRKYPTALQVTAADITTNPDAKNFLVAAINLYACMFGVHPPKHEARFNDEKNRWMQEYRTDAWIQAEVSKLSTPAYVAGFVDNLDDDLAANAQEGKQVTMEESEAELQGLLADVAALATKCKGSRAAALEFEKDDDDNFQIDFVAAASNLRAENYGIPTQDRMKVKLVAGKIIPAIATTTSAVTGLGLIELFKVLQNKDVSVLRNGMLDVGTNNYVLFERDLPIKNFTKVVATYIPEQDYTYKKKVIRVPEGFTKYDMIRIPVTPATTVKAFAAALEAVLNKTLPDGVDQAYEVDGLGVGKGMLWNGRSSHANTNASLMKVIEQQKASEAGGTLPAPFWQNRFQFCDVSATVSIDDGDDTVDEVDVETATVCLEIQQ
The test is described as follows: Leishmania donovani Ubiquitin Activating Enzyme (LdE1). The format is functional. Conditions: 30 µM.

The target of test [3] is AMP-activated protein kinase, AMPK (Homo sapiens) (UniProt P54646+O43741+P54619+Q9UGJ0+Q9Y478+Q13131+Q9UGI9). Put plainly: AMP-dependent Kinase enzyme assay. An in vitro enzyme assay that detects ADP turnover that is directly proportional to AMPK activity. This uses naive AMPK that is activated during the assay with MK-8722. The class given is functional. Conditions: 30 µM.

In test [4] the target is Sialic acid-binding Ig-like lectin 9 (Homo sapiens) (UniProt Q9Y336). The test is described as follows: Hs-Siglec9 ALPHAscreen SOP 20170721. The settings on record: 10 µM.
Test [5] deals with Trypanosoma cruzi. The test is described as follows: Trypanosoma cruzi phosphomannomutase and mannose-1-phosphate guanylyltransferase assay. The format is functional. Conditions: 10 µM.
For test [6], the target named is T2, Arginase-2, mitochondrial (Homo sapiens) (UniProt P78540).
T2 sequence (whole entry): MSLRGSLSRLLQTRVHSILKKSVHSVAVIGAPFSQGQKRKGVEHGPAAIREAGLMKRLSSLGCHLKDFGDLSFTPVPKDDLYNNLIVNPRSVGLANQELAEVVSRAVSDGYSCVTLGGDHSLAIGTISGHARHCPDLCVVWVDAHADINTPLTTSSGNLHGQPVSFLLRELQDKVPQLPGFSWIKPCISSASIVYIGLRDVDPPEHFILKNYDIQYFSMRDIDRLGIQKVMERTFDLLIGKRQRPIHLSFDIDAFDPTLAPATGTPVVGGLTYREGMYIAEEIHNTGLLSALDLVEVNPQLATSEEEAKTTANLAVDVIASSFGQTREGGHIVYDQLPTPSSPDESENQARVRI
Put plainly: in vitro enzyme assay to detect the production of urea directly proportional to the activity of Arginase II. Note: in the data most compounds retested in dose-response had high values. The format is functional. The settings on record: 33.3 µM.

In test [7] the target is T3, Proteasome subunit beta (Trypanosoma cruzi) (UniProt O96673).
T3 sequence (whole entry): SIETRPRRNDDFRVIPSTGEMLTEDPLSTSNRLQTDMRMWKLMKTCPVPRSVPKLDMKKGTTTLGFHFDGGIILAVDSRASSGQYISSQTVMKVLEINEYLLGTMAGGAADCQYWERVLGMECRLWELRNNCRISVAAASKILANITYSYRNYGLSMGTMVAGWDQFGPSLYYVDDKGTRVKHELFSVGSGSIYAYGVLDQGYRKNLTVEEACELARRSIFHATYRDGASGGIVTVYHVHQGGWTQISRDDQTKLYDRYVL
The test is described as follows: Trypanosoma cruzi proteasome chymotrypsin-like activity (TcProtChymo) assay. Note: in the data most compounds retested in dose-response had high values. The class given is functional. The settings on record: 9.37 µM.

The species entered for test [8] is Homo sapiens. The test is described as follows: To identify inhibition of the IFN signalling (Jak-Stat) pathway via expression of an eGFP reporter gene under the control of an IFN-stimulated response element (ISRE) containing MxA promoter. The format is functional. Conditions: 30 µM. In general terms: Reporter assays use an easily measured gene product as a stand-in for the process of interest.

Test [9] deals with T4, Tyrosyl-tRNA synthetase, putative (Trypanosoma cruzi (strain CL Brener)) (UniProt Q4DSP6).
T4 sequence (whole entry): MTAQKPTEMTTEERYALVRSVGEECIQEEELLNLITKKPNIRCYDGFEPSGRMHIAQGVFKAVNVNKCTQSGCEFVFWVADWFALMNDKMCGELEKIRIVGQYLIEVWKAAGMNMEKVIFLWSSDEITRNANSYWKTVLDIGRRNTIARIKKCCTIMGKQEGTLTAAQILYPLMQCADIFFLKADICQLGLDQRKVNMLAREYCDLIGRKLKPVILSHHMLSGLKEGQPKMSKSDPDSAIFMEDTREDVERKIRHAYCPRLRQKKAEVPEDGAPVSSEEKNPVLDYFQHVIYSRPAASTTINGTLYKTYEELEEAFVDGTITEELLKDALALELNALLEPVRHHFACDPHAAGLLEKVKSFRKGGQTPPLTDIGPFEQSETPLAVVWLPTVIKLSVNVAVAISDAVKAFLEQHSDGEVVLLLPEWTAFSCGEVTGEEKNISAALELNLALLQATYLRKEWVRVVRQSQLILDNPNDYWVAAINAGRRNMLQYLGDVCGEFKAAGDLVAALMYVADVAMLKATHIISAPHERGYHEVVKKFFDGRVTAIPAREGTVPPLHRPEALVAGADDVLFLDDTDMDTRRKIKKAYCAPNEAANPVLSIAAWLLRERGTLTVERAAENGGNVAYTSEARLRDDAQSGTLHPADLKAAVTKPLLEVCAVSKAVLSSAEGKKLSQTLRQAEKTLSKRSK
The test is described as follows: Trypanosoma cruzi tyrosyl tRNA synthetase (TcYRS) _High Tyrosine SOP. Note: in the data most compounds retested in dose-response had high values. The settings on record: 30 µM. The format is functional.

In test [10] the target is T4, Tyrosyl-tRNA synthetase, putative (Trypanosoma cruzi (strain CL Brener)). Put plainly: Trypanosoma cruzi tyrosyl tRNA synthetase (TcYRS) SOP. The class given is functional. Conditions: 30 µM.
Test [11] concerns the target Chromo domain-containing protein 1 (Saccharomyces cerevisiae (strain ATCC 204508 / S288c) (Baker's yeast)) (UniProt P32657). Put plainly: ScCHD-1 Enzyme Inhibition Assay. Note: in the data most compounds retested in dose-response had high values. The format is functional. Conditions: 30 µM.

Structures are written as SMILES. For some of these results: Measured potencies and affinities stand elsewhere.

Sequence of Sialic acid-binding Ig-like lectin 9 (Homo sapiens) (Q9Y336 whole entry): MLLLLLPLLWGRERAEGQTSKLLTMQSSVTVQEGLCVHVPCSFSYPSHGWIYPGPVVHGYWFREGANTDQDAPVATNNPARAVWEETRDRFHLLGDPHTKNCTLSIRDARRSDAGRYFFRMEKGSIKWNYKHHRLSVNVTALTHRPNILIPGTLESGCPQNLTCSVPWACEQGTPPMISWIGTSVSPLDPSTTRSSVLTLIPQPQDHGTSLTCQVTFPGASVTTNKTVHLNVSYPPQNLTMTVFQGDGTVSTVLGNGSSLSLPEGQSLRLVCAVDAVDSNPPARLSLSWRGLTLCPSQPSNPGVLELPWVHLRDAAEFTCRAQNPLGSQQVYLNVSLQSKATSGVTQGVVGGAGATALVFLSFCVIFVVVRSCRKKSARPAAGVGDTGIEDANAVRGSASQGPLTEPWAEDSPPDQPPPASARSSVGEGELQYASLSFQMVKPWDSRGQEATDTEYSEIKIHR
Sequence of Chromo domain-containing protein 1 (Saccharomyces cerevisiae (strain ATCC 204508 / S288c) (Baker's yeast)) (P32657 whole entry, the tested form may be a part): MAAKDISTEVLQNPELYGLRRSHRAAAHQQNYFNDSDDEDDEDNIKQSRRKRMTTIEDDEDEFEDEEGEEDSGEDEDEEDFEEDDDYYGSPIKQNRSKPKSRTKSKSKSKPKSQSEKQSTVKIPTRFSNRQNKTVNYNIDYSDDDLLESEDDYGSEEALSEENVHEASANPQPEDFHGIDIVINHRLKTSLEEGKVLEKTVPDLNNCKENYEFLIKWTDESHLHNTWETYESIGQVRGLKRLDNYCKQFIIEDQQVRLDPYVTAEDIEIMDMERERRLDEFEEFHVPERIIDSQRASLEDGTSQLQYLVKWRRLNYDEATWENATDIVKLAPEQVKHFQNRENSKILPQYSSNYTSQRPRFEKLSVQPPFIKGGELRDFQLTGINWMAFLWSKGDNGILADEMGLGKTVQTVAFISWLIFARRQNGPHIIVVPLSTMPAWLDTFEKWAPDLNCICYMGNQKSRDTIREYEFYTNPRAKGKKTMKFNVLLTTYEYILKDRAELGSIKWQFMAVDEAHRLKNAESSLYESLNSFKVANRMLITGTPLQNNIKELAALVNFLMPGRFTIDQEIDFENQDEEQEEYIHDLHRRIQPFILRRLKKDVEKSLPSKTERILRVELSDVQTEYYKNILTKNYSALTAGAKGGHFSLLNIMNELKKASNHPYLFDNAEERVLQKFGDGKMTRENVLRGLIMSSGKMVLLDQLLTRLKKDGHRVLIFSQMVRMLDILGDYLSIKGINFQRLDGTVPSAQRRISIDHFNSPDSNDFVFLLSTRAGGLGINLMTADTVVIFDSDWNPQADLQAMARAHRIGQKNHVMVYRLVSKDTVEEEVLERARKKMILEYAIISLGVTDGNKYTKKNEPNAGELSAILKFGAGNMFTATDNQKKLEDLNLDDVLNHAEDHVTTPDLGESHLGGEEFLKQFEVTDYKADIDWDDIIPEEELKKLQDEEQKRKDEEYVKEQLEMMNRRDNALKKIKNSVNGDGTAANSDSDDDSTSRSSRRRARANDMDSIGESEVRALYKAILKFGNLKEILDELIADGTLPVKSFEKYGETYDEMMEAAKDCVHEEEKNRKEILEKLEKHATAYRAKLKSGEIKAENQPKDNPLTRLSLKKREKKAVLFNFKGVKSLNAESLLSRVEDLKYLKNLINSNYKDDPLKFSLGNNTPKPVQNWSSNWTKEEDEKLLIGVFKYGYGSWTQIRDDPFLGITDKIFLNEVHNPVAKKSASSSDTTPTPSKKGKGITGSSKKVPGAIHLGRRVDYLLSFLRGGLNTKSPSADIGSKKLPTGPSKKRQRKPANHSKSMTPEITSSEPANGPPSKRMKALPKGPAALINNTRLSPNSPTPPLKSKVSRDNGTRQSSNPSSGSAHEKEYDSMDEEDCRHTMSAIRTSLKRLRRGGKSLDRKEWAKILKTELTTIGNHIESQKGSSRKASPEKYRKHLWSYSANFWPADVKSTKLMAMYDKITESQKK
Sequence of Protein translocase subunit SecA (Escherichia coli (strain K12)) (P10408 whole entry): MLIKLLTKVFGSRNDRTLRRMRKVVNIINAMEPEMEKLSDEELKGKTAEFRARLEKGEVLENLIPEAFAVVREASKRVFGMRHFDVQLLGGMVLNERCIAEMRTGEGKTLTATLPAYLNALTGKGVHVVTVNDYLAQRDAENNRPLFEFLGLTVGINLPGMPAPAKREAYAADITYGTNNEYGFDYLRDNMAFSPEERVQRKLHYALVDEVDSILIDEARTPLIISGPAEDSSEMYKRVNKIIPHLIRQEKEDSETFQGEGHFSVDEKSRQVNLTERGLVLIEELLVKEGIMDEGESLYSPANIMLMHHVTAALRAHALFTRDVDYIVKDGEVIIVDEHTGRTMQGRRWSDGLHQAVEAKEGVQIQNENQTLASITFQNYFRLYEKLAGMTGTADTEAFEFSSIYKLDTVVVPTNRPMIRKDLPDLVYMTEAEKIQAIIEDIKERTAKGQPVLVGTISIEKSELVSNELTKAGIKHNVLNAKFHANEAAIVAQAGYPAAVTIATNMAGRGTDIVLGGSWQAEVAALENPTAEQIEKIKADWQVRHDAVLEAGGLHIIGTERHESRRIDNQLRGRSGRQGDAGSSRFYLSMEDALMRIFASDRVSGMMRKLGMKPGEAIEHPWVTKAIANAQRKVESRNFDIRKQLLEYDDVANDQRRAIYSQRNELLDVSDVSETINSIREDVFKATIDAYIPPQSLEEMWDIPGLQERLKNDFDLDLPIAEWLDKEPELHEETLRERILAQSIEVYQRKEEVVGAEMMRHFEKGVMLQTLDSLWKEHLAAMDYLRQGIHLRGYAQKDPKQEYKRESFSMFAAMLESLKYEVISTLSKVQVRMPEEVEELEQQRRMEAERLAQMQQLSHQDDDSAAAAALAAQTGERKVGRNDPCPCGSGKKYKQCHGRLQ

For the compound `COc1ccc(COCC(O)CNC(=O)c2cc(C)cc(C)c2)cc1` (stereo unspecified), the Percent Effect in test [1] is -3.84%; in [2] it was 13.9%; in test [3], 0.387%; in test [4] it was -0.514%; in test [5], 0.718%; in test [6] it was -4.09%. Also, the Percent Effect in test [7] is 9.95%; in [8] it was 9.63%; in test [9] it was 4.17%; in test [10] it was 17.7%; in test [11], -15.9%.
Regarding `O=C(NCCO)C1(Cc2cc(-c3ccc(F)cc3F)no2)CCOCC1`, the Percent Effect in test [1] was -2.99%; in [2], 12.2%; in test [3], 14.6%; in test [4], -1.56%; in test [5], 0.988%; in test [6], 1.16%. Also, the Percent Effect was 15.8% in test [7]; 23.3% in [8]; 0% in test [9]; 6.49% in [10]; -16.7% in test [11].
In the case of `Cn1ccc(C(=O)N2CCN(c3ncccn3)CC2)cc1=O`, the Percent Effect in test [1] is -7.23%; in [2], 5.41%; in test [3], 33.6%; in test [4], 9.56%; in test [5], -3.49%; in [6] it was -2%. The Percent Effect in [7] was 6.13%; in [8] it was 4.12%; in [9], 3.45%; in [10], 11.1%; in test [11], -2.92%.
As for `CC(C)c1csc(C2CCCN(C(=O)Cn3ccccc3=O)C2)n1` (stereo unspecified), the Percent Effect in [1] was -2.92%; in test [2], 2.63%; in [3], 1.07%; in test [4] it was -4.27%; in test [5] it was 8.27%; in test [6], -1.92%. Besides, the Percent Effect was 3.68% in [7]; 10.9% in test [8]; 0.49% in test [9]; 9.76% in test [10]; -9.15% in test [11].
Regarding `CN1C(=O)C[C@@H]2[C@@H]1CCN2C(=O)c1ccc[nH]1`, the Percent Effect in [1] was -5.79%; in test [2], -2.74%; in test [3], 1.46%; in test [4], 3.04%; in [5], -1.59%; in test [6], -3.99%. Besides, the Percent Effect was 10.7% in [7]; 17.1% in [8]; 1.04% in [9]; 6.17% in [10]; 0.233% in test [11].
In the case of `OCC1CCCN1c1cc(N2CCN(c3ccccn3)CC2)ncn1` (stereo unspecified), the Percent Effect in test [1] was -1.51%; in test [2], 2.6%; in test [3] it was 5.09%; in test [4], 12.8%; in [5] it was -1.27%; in [6], 3.58%. Also, the Percent Effect is 0.889% in [7]; 13.3% in test [8]; 5.71% in [9]; 7.06% in test [10]; -17.6% in [11].
On to `O=C(NCCCc1ccncc1)C1CCCN(Cc2ccco2)C1` (stereo unspecified), for which the Percent Effect in test [1] was -4.69%; in test [2], 5.33%; in [3], 3.79%; in test [4], -5.72%; in test [5] it was -10.8%; in [6], 1.04%. Moreover, the Percent Effect in [7] was 17.6%; in test [8], 29.8%; in test [9], -1.64%; in [10] it was 6.17%; in [11], -7.2%.
Take `O=C(Nc1ccc(CCN2CCC(O)CC2)cc1)Nc1cccnc1`: the Percent Effect in test [1] was -1.45%; in test [2], 5.41%; in [3], -3.72%; in test [4], 8.33%; in [5] it was -1.54%; in test [6], -1.91%. Further, the Percent Effect in [7] is 18.4%; in test [8], 8.03%; in test [9], 6.88%; in test [10], 4.88%; in test [11], -3.57%.
Take `c1ccc(OCCCN2CCN(c3ccc4nncn4n3)CC2)cc1`: the Percent Effect is -7.97% in [1]; -18.2% in test [2]; -5.57% in [3]; 15.6% in test [4]; 8.61% in test [5]; -5.69% in test [6]. Further, the Percent Effect is 17.6% in test [7]; 47.8% in test [8]; 18.4% in test [9]; 24.4% in test [10]; -1.5% in test [11].
In the case of `Cn1cc(C(=O)NC[C@@H]2OC[C@H]3CN(S(C)(=O)=O)CC[C@H]32)cn1`, the Percent Effect was -0.605% in test [1]; -74% in [2]; -4.74% in [3]; 17% in [4]; 7.74% in test [5]; -1.6% in test [6]. For the same compound, the Percent Effect in test [7] was 11%; in test [8], 9.87%; in test [9], 5.21%; in [10] it was 1.24%; in [11] it was -6.34%.
For the compound `Cn1cc(C2CC(=O)NC23CCN(CC2CC2)CC3)cn1` (stereo unspecified), the Percent Effect in [1] is -4.62%; in test [2], 5.33%; in test [3], -4.75%; in test [4] it was 13.8%; in test [5] it was 2.32%; in [6] it was 4.12%. Also, the Percent Effect is 10.1% in test [7]; 0.353% in test [8]; 1.04% in test [9]; 10% in [10]; -6.87% in [11].
